Measurements reported in PubChem BioAssay AID488857 (Sanford-Burnham Center for Chemical Genomics, 2010).
Among all 1,400 compounds or so, about 560 (40%) were called active. So high a share suggests a set chosen from earlier hits. Some of the results follow. Unmarked numbers belong to inactive results.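 The calls were made as follows: active = mean inhibition over duplicate tests at 10 µM above 50%; inactive = the rest.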

assay: ASC/caspase-1 reporter retest in S. cerevisiae at one dose, specificity check for NALP1 project (AID 488857); details: S. cerevisiae ASC/Caspase-1, beta-galactosidase luminescence, 24 h; at 10 µM; hits give high values

Structure (SMILES) | inhibition
COc1cccc(F)c1C(C[N+](=O)[O-])c1c(N)n(C)c(=O)n(C)c1=O (stereo not drawn) | 97.7% (active)
CCCCOc1ccc(CSC2=NCCN2)cc1[N+](=O)[O-] | 40.1%
COC(=O)N/N=C/c1ccc(OC(=O)c2ccco2)c(OC)c1 | 30.8%
CCCCC(CC(O)COCCC)c1n[nH]c(=S)n1-c1ccccc1 (stereo not drawn) | 42%
CCOc1nnc(C)c2c(C)n(-c3cccc(Cl)c3)nc12 | 28.1%
COc1cc(C=O)ccc1Oc1nnnn1-c1ccccc1 | 52.9% (active)
CCCCSc1nnc(CCNC(=O)OC(C)(C)C)o1 | 47.8%
Cc1ccc(C(=O)NCc2ccco2)cc1S(=O)(=O)Nc1cccc(Cl)c1 | 38.6%
O=S(=O)(c1ccc(Br)cc1)N1CCCN(Cc2cccc(F)c2)CC1 | 61.5% (active)
Clc1ccc2c(N/N=C/c3ccc(Br)cc3)ccnc2c1 | 55.6% (active)
CN1CCc2cccc3c2[C@@H]1Cc1ccc(O)c(O)c1-3 | 67% (active)
CC(NCCC(c1ccccc1)c1ccccc1)c1ccccc1 (stereo not drawn) | 50.4% (active)
OC(CN1CCN(Cc2ccccc2)CC1)Cn1c2ccccc2c2ccccc21 (stereo not drawn) | 56.6% (active)
O=C(/C=C/c1cccs1)c1cc(Br)ccc1OC(=O)N1CCOCC1 | 45.4%
CCOC(=O)c1c(-c2cccs2)csc1NC(=O)C(C)(C)C | 44.8%
Cc1nc2cc(C(=O)NCc3ccc4c(c3)OCO4)ccc2n1-c1ccc(Br)cc1 | 58.9% (active)
CCCOc1ccc(C(=O)C(CN2CCCC2)c2ccccc2)cc1 (stereo not drawn) | 48.7%
CC(C)(C)c1nnc(N/N=C/c2cc(Br)ccc2O)n(N)c1=O | 86.8% (active)
COc1cccc(CNc2ccc3c(c2)CCC3)c1 | 30.4%
COc1ccc(-c2csc(N3C(=O)C4C5c6ccccc6C(c6ccccc65)[C@@H]4C3=O)n2)cc1 (stereo partly drawn) | 34.7%
COc1cc(NC(=O)c2cccs2)cc(OC)c1 | 82% (active)
CCN(CC1COc2ccccc2O1)S(=O)(=O)c1ccc(C)cc1 (stereo not drawn) | 43.9%
Cc1ccc(C(=O)CCC(=O)O)cc1 | 26.7%

Structure (SMILES) | inhibition
Nc1nc2ccc(Oc3ccccc3)cc2s1 | 96.2% (active)
O=C(Nc1cccc(-c2nc3ncccc3o2)c1)c1cc2ccccc2o1 | 61.8% (active)
CCN1CCN(c2cc(C(C)C)nc3c(-c4ccccc4)c(C)nn23)CC1 | 52.5% (active)
C/C(=N/N=C1\SCC(=O)N1c1ccccc1)c1ccc(C)cc1 | 39.4%
COc1cc(C2Nc3ccccc3C(=O)N2c2ccccc2)ccc1O (stereo not drawn) | 15.1%
CCCCCCNc1nc(NCc2ccco2)nc(OCC)n1 | 56.7% (active)
CCOc1ccccc1N/C=C(\C#N)c1nc2ccccc2n1C | 26.1%
CC(NC(=O)c1ccc(F)cc1)C(=O)NC1=NCCS1 (stereo not drawn) | 38.4%
N#CC(C#N)=c1ccc2c(c1)N1C3=C(CCCC3)CC3CCCCC31N=2 (stereo not drawn) | 8.35%
c1ccc(-c2c(-c3ccccc3)n(Cc3ccco3)c3ncnc(NCCCn4ccnc4)c23)cc1 | 46.7%
CC(C)CC(=O)c1c[nH]c(C(=O)NCc2cccs2)c1 | 38.2%
CCCCNC(=O)Nc1cc(C)on1 | 27.1%
COc1ccc(C(C)C)cc1S(=O)(=O)n1cnc(C)c1 | 42.7%
Nc1nc(-c2ccco2)nn1S(=O)(=O)c1ccccc1 | 21.7%
Brc1ccc2c(c1)OCCOCCOc1cc(Br)ccc1OCCOCCOCCO2 | 64.6% (active)
COc1ccc(CCNC(=O)c2sc3cc(C)ccc3c2Cl)cc1 | 43.6%
Oc1ccccc1C1N=C(c2ccccc2)NC(c2ccccc2)=N1 | 28.9%
CSc1nc(C)cc(OCCO)n1 | 40.9%
COC(=O)CSC1=C(C#N)C(=O)NC(c2ccccc2)S1 (stereo not drawn) | 39.5%
CC(OC(=O)CC(NC(=O)c1ccccc1Cl)c1ccccc1)C(=O)Nc1cccc(Cl)c1Cl (stereo not drawn) | 34.5%
C=CCOc1ccc2ccccc2c1/C=N/O | 64.3% (active)
Cc1cccc(/C=C/C(=O)c2ccc(NC3=NCCCS3)cc2)c1 | 60.4% (active)
CCOC(=O)C(=Cc1cc(=O)c(OC)co1)C(=O)OCC | 85.2% (active)

Structure (SMILES) | inhibition
CC1CCN(CCOc2cccc(Br)c2)CC1 | 43.1%
COC(=O)c1ccc(NC(=O)CN2C(=O)CNC2=O)cc1 | 30.4%
COc1cccc(C2c3c(-c4ccccc4O)n[nH]c3C(=O)N2Cc2ccco2)c1 (stereo not drawn) | 47.1%
CCOC(=O)C(=O)NNc1ccc(Cl)cc1 | 42.9%
Cc1cc2ccccc2n1CCNCc1c(C(=O)N2CCOCC2)nc2ccccn12 | 21.8%
CN(C)C(CNC(=O)CCCOc1ccccc1)c1ccco1 (stereo not drawn) | 39.1%
O=C(CC(O)(C(F)(F)F)C(F)(F)F)Nc1ccc(Cl)c(Cl)c1 | 97% (active)
OCCN(CCO)c1ncnc2c1oc1ccc(Br)cc12 | 29.6%
CCOC(=O)/C(=C/c1ccc(OC(=O)c2ccccc2)cc1)C(C)=O | 59.9% (active)
C=CCc1cccc(/C=N/c2nc3ccccc3n2CC)c1O | 31.1%
Cc1ccc(-n2c(Cl)c(Cl)nc(Cl)c2=O)cc1 | 100% (active)
CCc1ccc(CC(=S)N2CCOCC2)cc1 | 51.4% (active)
CCOC(=O)N1CCN(c2c(NCCOC)c(=O)c2=O)CC1 | 32.5%
O=C(Nc1cc(Cl)ccc1-n1cncn1)c1ccc([N+](=O)[O-])s1 | 92% (active)
O=C(O)C1C2C=CC(C2)C1C(=O)NCc1ccc(Cl)c(Cl)c1 (stereo not drawn) | 45.9%
CC(C)(C#CCN1CCCCC1)OCCOC(c1ccccc1)c1ccccc1 | 30.2%
CCN1CCN(Cc2cccc(Oc3ccccc3)c2)CC1 | 40%
C=CCc1cc(Cl)ccc1OCCNCCCOC | 48.5%
S=C(NC1CCCCC1)NN(c1ccccc1)c1ccccc1 | 53.4% (active)
O=[N+]([O-])c1cc(C(F)(F)F)ccc1NCCc1c[nH]c2ccc(O)cc12 | 70.5% (active)
CN(Cc1ccccc1)C(=O)c1ccc([N+](=O)[O-])o1 | 41.7%
Cc1ccc(S(=O)(=O)c2nc(C)oc2NCc2ccccc2)cc1 | 34.9%
